Test results reported in publication PMC5540273 (PLoS ONE, 2017).

Columns and labels:
Details in all cases: concentration: 1 μM, replicates: in singlicate; n = 1
[1] = system: INSRR
[2] = system: INSR
[3] = system: IRAK1
[4] = system: IRAK3
[5] = system: IRAK4
[6] = system: ITK
[7] = system: JAK1(JH1domain-catalytic)
[8] = system: JAK1(JH2domain-pseudokinase)
[9] = system: JAK2(JH1domain-catalytic)
[10] = system: JAK3(JH1domain-catalytic)
[11] = system: T1, JNK1
T1 construct: gene MAPK8

[12] = system: T2, JNK2
T2 construct: gene MAPK9

[13] = system: T3, JNK3
T3 construct: gene MAPK10

[14] = system: KIT-autoinhibited
[15] = system: KIT
[16] = system: LATS1
[17] = system: LATS2
[18] = system: LCK
[19] = system: LIMK1
[20] = system: LIMK2
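Note: KINOMEscan kinase panel screen.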

SMILES	%Inh [1] [%]	%Inh [2] [%]	%Inh [3] [%]	%Inh [4] [%]	%Inh [5] [%]	%Inh [6] [%]	%Inh [7] [%]	%Inh [8] [%]	%Inh [9] [%]	%Inh [10] [%]	%Inh [11] [%]	%Inh [12] [%]	%Inh [13] [%]	%Inh [14] [%]	%Inh [15] [%]	%Inh [16] [%]	%Inh [17] [%]	%Inh [18] [%]	%Inh [19] [%]	%Inh [20] [%]
C[C@H]1CC[C@@H](C(=O)Nc2ccccc2)CN1c1cc(-c2ccc3c(N)n[nH]c3c2)nc(N)n1 [GSK2283293]	0	0	0	16	0	17	0	0	0	0	5	25	1	16	1	0	9	5	0	0
CCn1c(-c2ccncc2)nc2cnccc21 [SB-735216]	0	7	6	0	17	0	15	12	10	0	23	11	17	10	0	17	9	0	12	0
Cc1cc(N2CCC(NS(=O)(=O)c3ccc(F)cc3)CC2)nc(Nc2cccc(C#N)c2)n1.O=C(O)C(F)(F)F [GSK1653537]	0	0	0	0	4	1	7	0	6	0	16	17	0	0	0	0	0	10	0	0
COc1ccc(NC(=O)Nc2ccc(C)c(-c3ccc(C(=O)Nc4ccncc4)cc3)c2)cc1 [GSK1398475]	0	30	0	0	0	9	11	0	0	0	5	4	0	0	100	0	6	47	0	22
CS(=O)(=O)CCNCc1nc(-c2ccc3ncnc(Nc4ccc(OCc5cccc(F)c5)c(Cl)c4)c3c2)cs1.Cl [GW583340]	0	1	0	0	5	0	24	0	0	0	0	0	0	0	7	0	9	5	0	3
O=C(c1ccc(-c2cc(-c3c[nH]nc3-c3ccccn3)ccn2)cc1)N1CCCC1 [GW792479]	0	6	0	0	0	0	0	15	0	39	27	0	0	0	11	0	0	3	0	0
Cn1cc(-c2ccc3c(c2)CCN3C(=O)Cc2cccc(C(F)(F)F)c2)c2c(N)ncnc21 [GSK2606414]	3	1	0	15	10	12	7	0	34	0	1	0	0	0	87	0	0	20	0	9
Oc1ccc2ncnc(Nc3ccc(OCc4ccccc4)cc3)c2c1 [GI262866]	18	0	0	0	5	4	12	0	0	0	0	0	0	0	48	0	0	2	0	4
FC(F)(F)c1cc(Nc2nccc(-c3c(-c4ccc(Cl)cc4)nn4ncccc34)n2)ccc1Cl [GW829351]	0	0	0	0	0	0	0	0	13	0	8	58	65	1	38	0	0	0	0	0
O=c1cc(N2CCOCC2)nc2n(Cc3cccc(Cl)c3)ccn12 [GSK2296823]	0	0	60	32	16	19	0	0	10	0	21	12	7	4	11	0	46	17	15	0
Cl.Cn1ccc(-c2cccc(Nc3ccnc4cc(-c5nccs5)ccc34)c2)n1 [GW525701]	0	0	41	0	15	7	18	0	0	0	12	13	2	0	33	0	0	3	0	0
COC(=O)c1cccc(NC(=O)NCCNc2ccnc(Nc3ccc(F)cc3)n2)c1 [GSK1379883]	0	0	13	0	4	11	30	0	1	0	18	25	7	0	23	0	0	5	0	19
CNc1nccc(-c2c(-c3ccc(F)cc3)ncn2CCCN2CCOCC2)n1 [SB-222516]	0	0	6	10	9	4	0	0	8	0	12	0	0	4	2	0	0	1	11	95.2
Nc1nc(-c2ccc3c(N)n[nH]c3c2)cc(N2CCCCC2)n1 [GSK2228768]	0	1	0	0	9	18	0	0	0	0	5	11	0	0	5	0	0	3	0	0
c1ccc(-c2ccc3c(-c4ccnc(Nc5ccc6c(c5)OCCO6)n4)cnn3n2)cc1 [GW818941]	11	3	8	42	6	9	14	0	11	0	28	4	8	0	10	11	0	22	27	0
Nc1nc(-c2cccnc2)c(-c2ccnc3ccccc23)s1 [GW684083]	0	2	42	16	1	15	6	0	0	0	23	29	11	0	23	0	26	17	0	0

SMILES	%Inh [1] [%]	%Inh [2] [%]	%Inh [3] [%]	%Inh [4] [%]	%Inh [5] [%]	%Inh [6] [%]	%Inh [7] [%]	%Inh [8] [%]	%Inh [9] [%]	%Inh [10] [%]	%Inh [11] [%]	%Inh [12] [%]	%Inh [13] [%]	%Inh [14] [%]	%Inh [15] [%]	%Inh [16] [%]	%Inh [17] [%]	%Inh [18] [%]	%Inh [19] [%]	%Inh [20] [%]
Cl.c1ccc(Cn2ncc3cc(Nc4ncnc5ccccc45)ccc32)cc1 [GW273749]	0	3	0	0	9	0	8	0	11	0	5	5	0	0	4	0	0	15	0	75
COc1ccc(-c2oc3ncnc(N)c3c2-c2ccc(OC)cc2)cc1 [SB-589132]	0	0	56	15	58	19	25	31	1	19	30	10	0	29	49	100	0	54	24	8
COc1ccc(NC(=O)c2ccc(-c3cc(-c4nnc(C)o4)ccc3C)cc2)cc1 [GW595885]	0	0	37	0	16	6	9	0	12	0	20	17	12	0	64	0	0	18	3	0
Cl.O=S(=O)(c1cccc(F)c1)c1ccc(Nc2ncnc3cc(Br)sc23)cc1Cl [GSK306886]	0	13	32	0	0	0	15	0	2	0	0	7	4	0	34	0	0	15	33	3
Nc1nccc2scc(-c3ccc4c(c3)CCN4C(=O)Cc3cc(F)ccc3F)c12 [GSK2587663]	0	0	17	10	7	18	14	0	0	0	22	26	8	0	64	0	8	22	4	13
N#Cc1ccc(Oc2ccc(Nc3ncnc4cc[nH]c34)cc2Cl)cc1	0	0	16	3	13	9	12	25	19	4	58	9	20	3	31	22	23	0	13	0
Fc1ccc(Nc2nccc(-c3c(-c4ccc(Cl)cc4)nn4ncccc34)n2)cc1F [GW829058]	20	19	24	7	0	18	0	12	39	37	40	63	56	12	38	11	19	11	0	7
NC(=O)c1sc(-n2cnc3ccccc32)cc1OCc1ccccc1F [GSK1024306]	0	0	0	0	0	8	6	0	21	0	3	28	14	0	0	0	0	9	0	20
CCC(CC)(CC)n1cnc2c(N)ncnc21 [SKF-97620]	4	0	33	0	0	9	10	0	22	22	29	24	4	0	0	24	0	14	10	0
Fc1cccc(COc2ccc(Nc3ncnc4sc(-c5ccc[nH]5)cc34)cc2Cl)c1 [GW707818]	0	13	20	0	0	0	18	4	100	0	1	15	0	0	16	9	0	8	9	17
Cc1ccc(C)c(NC(=O)NCCNc2ccnc(Nc3ccc(F)cc3)n2)c1 [GSK1379878]	0	0	0	0	0	0	0	0	1	0	13	13	2	0	0	0	0	3	0	0
CCCc1ccc(S(=O)(=O)NC2CCN(c3ccnc(Nc4ccc(OC)cc4)n3)C2)cc1 (centres unmarked) [GSK1379737]	0	0	39	0	24	14	34	0	73	0	20	21	0	0	37	0	0	16	0	100
Fc1cccc(COc2ccc(Nc3ncnc4nn5ccccc5c34)cc2Cl)c1 [GW689066]	0	8	8	0	0	3	2	0	0	0	11	10	0	0	0	0	0	5	0	0
CCc1nc(-c2cccc(N(C)S(=O)(=O)c3ccccc3)c2)c(-c2ccnc(Nc3ccc(N4CCN(C(C)=O)CC4)nc3)n2)s1 [GSK1645895]	0	20	11	0	13	0	15	21	0	0	23	30	22	8	19	0	20	44	31	0
Nc1n[nH]c2nnc(-c3ccccc3)cc12 [SB-517389]	0	0	22	0	25	13	13	8	42	0	27	5	0	0	1	0	0	0	19	3
